The list is not random: actives were taken first. Their share in the collection is about 6.5%.
FMDV antiviral: blocks foot and mouth disease virus; AID 1159524; FMDV antiviral cell-based qHTS; hit rate 1.2% among 410,000; Potency, µM (doses to about 57.9 µM), hits mostly inhibitors; calls by dose curve; tested in HEK293T cells; further: read-out not given here; nearly all actives have a fitted effect of over 45% in size
HCMV inh: blocks human cytomegalovirus replication; HFF cells, HCMV-luciferase reporter, 72 h; active compounds read low; activity change, negative = inhibition, % at 57.5 µM; hit rate 4.5% among 410,000; in the data active means activity change below about -60%; inconclusive means no clear call, values can overlap the other calls; inactive means above about -39%
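Cell-based, HFFs, 1000 cells/well, 16 h 37C; cpds in DMSO + HCMV-luc, MOI 1 PFU/cell; 72 h 37C; OneGlo luminescence after 5 min RT; norm. to buffer vs Salinomycin 10uM.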
Marburg entry inh: inhibitors of Marburg virus binding or cell entry; Marburg virus pseudotyped entry inhibition, cell reporter; Potency, µM (titrated, usually from 37.8 µM), most hits filed as inhibitors; hit rate 1.8% among 300,000; AID 540276; calls by dose curve; tested in HEK293 cells
Vaccinia mCherry: vaccinia inhibition (mCherry reporter). Vaccinia virus mCherry reporter infection, fluorescence. Potency, µM (highest dose often 36.5 µM), hits mostly inhibitors. hit rate 0.63% among 310,000. AID 720579; calls by dose curve; tested in A549 cells; further: nearly all actives have a fitted effect of over 35% in size
Lassa entry inh: inhibitors of Lassa virus binding or cell entry. Lassa virus pseudotype entry inhibition, cell reporter. Potency, µM (titrated, usually from 37.9 µM), most hits filed as inhibitors. hit rate 1.2% among 300,000; calls by dose curve; tested in HEK293 cells; further: nearly all actives have a fitted effect of over 50% in size
Vaccinia Venus: vaccinia inhibition (Venus reporter); Potency, µM (doses to about 36.5 µM), actives largely listed as inhibitors; Vaccinia virus Venus reporter expression, fluorescence; hit rate 0.46% among 330,000; calls by dose curve; tested in A549 cells; further: nearly all actives have a fitted effect of over 30% in size
Each line names hits and unclear results; the compound was inactive in the other large screens.

O=c1cc(-c2ccccc2)nc(Sc2ccc([N+](=O)[O-])cc2[N+](=O)[O-])[nH]1	FMDV antiviral 15.8µM
CC(C)c1ccccc1-n1c(SCc2cc(=O)oc3ccc4ccccc4c23)nnc1-c1cccnc1	FMDV antiviral 14.1µM, Marburg entry inh inconclusive, Lassa entry inh inconclusive
CCOc1ccc(NC(=O)CSc2nnc(CNC(=O)c3cccs3)o2)cc1	none
Cc1ccc(NC(=O)Nc2nnc(SCC(=O)N(C(C)C)C(C)C)s2)cc1	HCMV inh -79.7 (no result: Marburg entry inh)
O=C(NCCCN1CCOCC1)c1cc2ccccc2cc1O	none
O=[N+]([O-])c1ccc(NN=Cc2ccc(O)cc2)nc1	Marburg entry inh inconclusive, Vaccinia mCherry inconclusive, Lassa entry inh inconclusive
Cn1c2ccccc2c2cc(/C=N/NC(=O)c3cc(O)ccc3O)ccc21	FMDV antiviral 20µM, Lassa entry inh inconclusive, Vaccinia Venus inconclusive
CC(Nc1ncnc2ccccc12)c1ccccc1 (centres undefined)	FMDV antiviral inconclusive, HCMV inh -82.4, Marburg entry inh inconclusive, Lassa entry inh inconclusive
Cc1cc(=O)oc2c(CN3CCN(C)CC3)c(O)c(Cl)cc12	HCMV inh -102.0
N#Cc1cccc(NC(=O)COc2ccc(-n3ccnc3)cc2)c1	FMDV antiviral 28µM (no result: Vaccinia mCherry, Vaccinia Venus)
Cc1cc(/C=C2\SC(=S)N(C)C2=O)c(C)n1-c1ccc(O)cc1	FMDV antiviral 0.89µM, HCMV inh -97, Vaccinia mCherry inconclusive (no result: Marburg entry inh, Lassa entry inh)
COc1ccc(-c2n[nH]c(C)c2-c2ccc(Cl)cc2)c(O)c1	FMDV antiviral inconclusive, HCMV inh inconclusive, Lassa entry inh inconclusive, Vaccinia Venus inconclusive (no result: Vaccinia mCherry)
O=C(c1ccc(Br)s1)N(Cc1cccnc1)c1nc2ccc(F)cc2s1	none (no result: Marburg entry inh)
Cc1ccc(C)c(N2CCN(C(=O)C3CCN(S(=O)(=O)c4cccc5nsnc45)CC3)CC2)c1	FMDV antiviral 22µM, Marburg entry inh inconclusive, Lassa entry inh inconclusive, Vaccinia Venus inconclusive
CC(C)N1CCc2c(sc(NC(=O)c3ccco3)c2C(N)=O)C1	HCMV inh -76, Vaccinia mCherry inconclusive
Cc1ccccc1Oc1ncnc(N)c1[N+](=O)[O-]	none
CCN(CC)CCNC(=O)c1ccc(NC(=O)c2cn(-c3ccc(F)cc3)nc2-c2cccc(OC)c2)cc1	HCMV inh -66, Marburg entry inh inconclusive, Lassa entry inh inconclusive
CCOc1ccc(/C=C/C(=O)c2ccccc2)cc1OC	none
COc1cccc(N2CCN(C(=O)c3ccc(C)c(NC(=O)c4nsc5ccccc45)c3)CC2)c1	FMDV antiviral inconclusive (no result: Marburg entry inh)
O=C(C(Cl)Cl)N1CCN(Cc2ccc3c(c2)OCO3)CC1	HCMV inh -74 (no result: Marburg entry inh, Vaccinia mCherry, Lassa entry inh, Vaccinia Venus)
O=C1c2ccccc2-c2nc3ccccc3nc21	none (no result: Vaccinia mCherry, Vaccinia Venus)
CC(C)CC(=O)Nc1ccc2nc(SCC(=O)N3CCc4ccccc43)sc2c1	FMDV antiviral inconclusive
CCC(=O)c1ccc(OCC(=O)OCC(=O)N(CCC#N)c2ccc3c(c2)OCCO3)cc1	none
Clc1nc(-c2ccccn2)nc2scc(-c3ccccc3)c12	FMDV antiviral inconclusive, HCMV inh -66.3, Marburg entry inh inconclusive, Lassa entry inh inconclusive
C[n+]1c2ccccc2nc2ccc(NCCO)cc21	FMDV antiviral inconclusive, HCMV inh -81, Marburg entry inh inconclusive, Lassa entry inh inconclusive
COc1ccc(S(=O)(=O)N(C)CC(=O)Nc2ccc(C)cc2)cc1OC	none (no result: Marburg entry inh, Vaccinia mCherry, Lassa entry inh, Vaccinia Venus)
COCCN1C(=O)Cc2c1nc(N)c1c(N)nc(N3CCN(c4ccc(F)cc4)CC3)c(C#N)c21	HCMV inh inconclusive (no result: Marburg entry inh, Vaccinia mCherry, Lassa entry inh, Vaccinia Venus)
CCOc1ccccc1-n1c(N)c(C(N)=O)sc1=S	HCMV inh -62.8 (no result: Vaccinia mCherry, Vaccinia Venus)
CCn1ncc([C@@H]2C[C@H]3CN(Cc4cccc(Cl)c4)C(=O)[C@]34CCCN24)c1C	none
CCC(=O)NC(c1cc(Cl)c2ccccc2c1O)C(C)C (centres undefined)	none (no result: Marburg entry inh, Vaccinia mCherry, Lassa entry inh, Vaccinia Venus)
O=C1c2ccccc2-c2cccnc21	HCMV inh -104 (no result: Marburg entry inh, Vaccinia mCherry, Lassa entry inh, Vaccinia Venus)
